Our source for the growth values is PubChem BioAssay (NCI).

About 83,000 compounds went through this panel and 20% of them were active in at least one assay; those are over-represented in the sample as a whole.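 Results are percent growth after 48 hours of single-concentration exposure. 100 means growth as in untreated cells, lower positive values show inhibition; negative values down to -100 show cell death.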 A number with no mark means an inactive call. Calls of active or inactive are those of the source. How the source made its calls: active means growth percent below 10; inactive means the rest.

The first experiment relates to SNB-19 CNS. The experiment can be described thus: NCI-60 one-dose screen, 48 h (100 = growth as untreated, 0 = no growth, -100 = all killed). The settings on record: 10 µM unless noted.
On to `COc1ccccc1Cn1cc2c(c1)-c1oncc1CC2`, for which the growth is 38.3%.

For `CC1=NN(c2cccc(Cl)c2)C(=O)/C1=C\c1cn(-c2nc(N3CCOCC3)nc(N3CCOCC3)n2)c2ccccc12`, the growth was 103%.

Regarding `NC(=O)c1c(Nc2ccccc2)nn2cc(-c3nc4ccccc4s3)c(N)nc12`, the growth is 92.7%.

`COc1cc(/C(=C2/O[C@@H]([C@H]3COC(C)(C)O3)[C@H]3OC(C)(C)O[C@@H]23)c2ccc3c(c2)OCO3)cc(OC)c1OC`: the growth is 75.7%.

With `O=C(N/N=C/c1coc2ccccc2c1=O)c1cc2oc(-c3ccccc3)cc2[nH]1`, the growth was 92.9%.

In the case of `CCCCCCCCCC[N+](C)(C)C`, the growth is 13.4%.

In the case of `CCCCCCC(=O)C(C)C`, the growth is 107%.

With `CCCC(=O)NNc1[nH]c(-c2ccc(OC)cc2)cc1C(=O)OCC`, the growth was 108%.

In the case of `O=C1c2cc([N+](=O)[O-])ccc2-c2cc(Cl)c(NC(=O)C(F)(F)F)cc21`, the growth is 106%.

Consider `N=C(c1ccccc1)N(Cc1ccccc1)Cc1ccccc1`, for which the growth is 99.8%.

For `CSCc1ncc(-c2ccc(C(F)(F)F)cc2)c(NC2CCCCCC2)n1`, the growth was 73.1% [25 µM].

Regarding `O=C(Nc1cccc(Cn2c(=O)[nH]c3ccc(Oc4ncccn4)cc3c2=O)c1)c1ccc(Cl)cc1`, the growth was 58.5%.

In the case of `CC[C@H](Nc1ncnc2nc[nH]c12)c1nc2cccc(NCc3ccc(C(=O)NO)o3)c2c(=O)n1-c1ccccc1`, the growth was 99.7%.

Regarding `CCCCCCCCCC[N+](C)(C)N`, the growth was 87.2%.

`C=C(C)C(C(=O)OCC)(C(=O)OCC)C(C)C`: the growth is 99.9%.

As to `COC1=CC(c2ccc[nH]2)=N/C1=C\c1[nH]c(C)c(C(=O)CCCCC(=O)NC(C)(C)C)c1C`, the growth is 70.1%.

Turning to `COc1ccc(NC(=O)/C=C(C)/C=C/C=C(C)/C=C/C2=C(C)CCCC2(C)C)cc1`, the growth was 110%.

Take `CCCCCCCCc1ccc(OCCOCC[N+](C)(C)CC)cc1` (tested in a mixture with another compound): the growth was 16.4%.

Regarding `COc1cc2c(cc1OC)C(Cc1cc(OC)c(OC)cc1[N+](=O)[O-])=NCC2`, the growth was 94.3%.

As for `O=C1CCNC1`, the growth is 102%.

On to `COc1ccc(-c2nnc(SCC(=O)Nc3ccc(C(=O)/C=C/c4cc(OC)c(OC)c(OC)c4)cc3)n2-c2ccccc2)cc1OC`, for which the growth is -19.9% [100 µM] (active).

As to `O=S(=O)(O)c1ccc2c(c1)Sc1cc(S(=O)(=O)O)ccc1O2`, the growth was 103%.

With `Cc1ccc(S(=O)(=O)Nc2cccc(Cn3c(=O)[nH]c4ccc(Oc5ncccn5)cc4c3=O)c2)cc1`, the growth is 57.4%.

For the molecule `CCCCCCCCCCC(C[N+](C)(C)C/C=C/c1ccccc1)C(O)c1ccccc1` (stereo not given), the growth is 35.8%.

For `COc1ccc(/C=C2\CCCC3=C2N=C2SC=NN2C3c2ccc(OC)c(OC)c2)cc1OC` (stereo not given), the growth was 68.6%.

For the molecule `COc1cc(CCNc2cnc3cc(N)cc(N)c3n2)cc(OC)c1`, the growth was 111%.

Regarding `O=C(CCl)c1ccc2c(c1)CCCC2`, the growth is 108%.

With `Cc1ccc(C(=O)Nc2ccc(CN3CCN(C)CC3)c(C(F)(F)F)c2)cc1C#Cc1cnc(N)c2ccc(F)cc12`, the growth is -99.1% (active).

For `Cc1ccc(C(=O)Nc2ccc(CN3CCN(C)CC3)c(C(F)(F)F)c2)cc1C#Cc1cncc2ncccc12`, the growth was -99.3% (active).

Take `O=C(Nc1ccc(-n2cc(-c3ccncc3)c(-c3ccc(Cl)c(O)c3)n2)cc1)c1cc(C(F)(F)F)cc(C(F)(F)F)c1`: the growth is 72.5%.

For `CCCCCCCCCC(C)NC(=O)CCl` (stereo not given), the growth is 86.5%.

Take `COc1ccc(C(=O)CN2C(=O)NC(c3ccccc3)(c3ccccc3)C2=O)cc1`: the growth is 102%.

As for `CCCCCCCCC(=O)Nc1ccc(O)cc1`, the growth was 112%.

Consider `COc1ccc(-c2nc(SCC(C)C)nc(Nc3ccccc3)c2C#N)cc1`, for which the growth is 81.3%.

As for `N#Cc1ccc(NC2c3ccccc3CC2O)cc1` (stereo not given), the growth is 109%.

Take `N#CCCCCCCCCCCC#N`: the growth is 109%.

Consider `CCOC(=O)c1ccc2n1CCCc1cnc(NC(C)=O)nc1-2`, for which the growth is 99.7%.

Take `O=C(/C(Br)=C/c1ccccc1)c1ccccc1`: the growth was 96.2%.

With `COc1ccc2c(N)ncc(C#Cc3cc(C(=O)Nc4ccc(CN5CCN(C)CC5)c(C(F)(F)F)c4)cnc3C)c2c1`, the growth is -82.2% (active).

With `CCCCCCCCCCCC(=O)OC(C)C(=O)Nc1ccccc1` (stereo not given), the growth is 95.1%.

Another experiment deals with U251 CNS. The description is as above. The note with it: 10 µM unless noted.
As to `COc1ccccc1Cn1cc2c(c1)-c1oncc1CC2`, the growth was 28.4%.

In the case of `CC1=NN(c2cccc(Cl)c2)C(=O)/C1=C\c1cn(-c2nc(N3CCOCC3)nc(N3CCOCC3)n2)c2ccccc12`, the growth is 110%.

With `NC(=O)c1c(Nc2ccccc2)nn2cc(-c3nc4ccccc4s3)c(N)nc12`, the growth is 101%.

As for `COc1cc(/C(=C2/O[C@@H]([C@H]3COC(C)(C)O3)[C@H]3OC(C)(C)O[C@@H]23)c2ccc3c(c2)OCO3)cc(OC)c1OC`, the growth is 47.1%.

With `O=C(N/N=C/c1coc2ccccc2c1=O)c1cc2oc(-c3ccccc3)cc2[nH]1`, the growth was 97.9%.

As to `CCCCCCCCCC[N+](C)(C)C`, the growth is -75.4% (active).

`CCCCCCC(=O)C(C)C`: the growth is 98.6%.

For `CCCC(=O)NNc1[nH]c(-c2ccc(OC)cc2)cc1C(=O)OCC`, the growth was 104%.

In the case of `O=C1c2cc([N+](=O)[O-])ccc2-c2cc(Cl)c(NC(=O)C(F)(F)F)cc21`, the growth is 110%.

Regarding `N=C(c1ccccc1)N(Cc1ccccc1)Cc1ccccc1`, the growth was 96.7%.

In the case of `CSCc1ncc(-c2ccc(C(F)(F)F)cc2)c(NC2CCCCCC2)n1`, the growth was 68.5% [25 µM].

In the case of `O=C(Nc1cccc(Cn2c(=O)[nH]c3ccc(Oc4ncccn4)cc3c2=O)c1)c1ccc(Cl)cc1`, the growth was 63%.

On to `CC[C@H](Nc1ncnc2nc[nH]c12)c1nc2cccc(NCc3ccc(C(=O)NO)o3)c2c(=O)n1-c1ccccc1`, for which the growth was 107%.

For `CCCCCCCCCC[N+](C)(C)N`, the growth is 91.8%.

Consider `C=C(C)C(C(=O)OCC)(C(=O)OCC)C(C)C`, for which the growth is 102%.

Regarding `COC1=CC(c2ccc[nH]2)=N/C1=C\c1[nH]c(C)c(C(=O)CCCCC(=O)NC(C)(C)C)c1C`, the growth is 22%.

For the molecule `COc1ccc(NC(=O)/C=C(C)/C=C/C=C(C)/C=C/C2=C(C)CCCC2(C)C)cc1`, the growth is 26.3%.

For the molecule `CCCCCCCCc1ccc(OCCOCC[N+](C)(C)CC)cc1` (tested in a mixture with another compound), the growth was 20.8%.

For the molecule `COc1cc2c(cc1OC)C(Cc1cc(OC)c(OC)cc1[N+](=O)[O-])=NCC2`, the growth was 77.4%.

As for `O=C1CCNC1`, the growth is 87.4%.

In the case of `COc1ccc(-c2nnc(SCC(=O)Nc3ccc(C(=O)/C=C/c4cc(OC)c(OC)c(OC)c4)cc3)n2-c2ccccc2)cc1OC`, the growth is -96.9% [100 µM] (active).

Consider `O=S(=O)(O)c1ccc2c(c1)Sc1cc(S(=O)(=O)O)ccc1O2`, for which the growth was 102%.

Regarding `Cc1ccc(S(=O)(=O)Nc2cccc(Cn3c(=O)[nH]c4ccc(Oc5ncccn5)cc4c3=O)c2)cc1`, the growth was 79.1%.

Take `CCCCCCCCCCC(C[N+](C)(C)C/C=C/c1ccccc1)C(O)c1ccccc1` (stereo not given): the growth was -93.9% (active).

With `COc1ccc(/C=C2\CCCC3=C2N=C2SC=NN2C3c2ccc(OC)c(OC)c2)cc1OC` (stereo not given), the growth is 30.2%.

With `COc1cc(CCNc2cnc3cc(N)cc(N)c3n2)cc(OC)c1`, the growth is 104%.

Regarding `O=C(CCl)c1ccc2c(c1)CCCC2`, the growth was 96.5%.

Turning to `Cc1ccc(C(=O)Nc2ccc(CN3CCN(C)CC3)c(C(F)(F)F)c2)cc1C#Cc1cnc(N)c2ccc(F)cc12`, the growth was -89.2% (active).

Regarding `Cc1ccc(C(=O)Nc2ccc(CN3CCN(C)CC3)c(C(F)(F)F)c2)cc1C#Cc1cncc2ncccc12`, the growth was -93.8% (active).

As for `O=C(Nc1ccc(-n2cc(-c3ccncc3)c(-c3ccc(Cl)c(O)c3)n2)cc1)c1cc(C(F)(F)F)cc(C(F)(F)F)c1`, the growth was 54.3%.

For the molecule `CCCCCCCCCC(C)NC(=O)CCl` (stereo not given), the growth was 82.1%.

`COc1ccc(C(=O)CN2C(=O)NC(c3ccccc3)(c3ccccc3)C2=O)cc1`: the growth was 101%.

For `CCCCCCCCC(=O)Nc1ccc(O)cc1`, the growth was 91.4%.

Consider `COc1ccc(-c2nc(SCC(C)C)nc(Nc3ccccc3)c2C#N)cc1`, for which the growth is 50.5%.

For the molecule `N#Cc1ccc(NC2c3ccccc3CC2O)cc1` (stereo not given), the growth is 113%.

As for `N#CCCCCCCCCCCC#N`, the growth is 105%.

Take `CCOC(=O)c1ccc2n1CCCc1cnc(NC(C)=O)nc1-2`: the growth was 102%.

On to `O=C(/C(Br)=C/c1ccccc1)c1ccccc1`, for which the growth was 5.38% (active).

Take `COc1ccc2c(N)ncc(C#Cc3cc(C(=O)Nc4ccc(CN5CCN(C)CC5)c(C(F)(F)F)c4)cnc3C)c2c1`: the growth is -92.2% (active).

In the case of `CCCCCCCCCCCC(=O)OC(C)C(=O)Nc1ccccc1` (stereo not given), the growth is 97.7%.
